Measles CPE – protection of cells from measles virus. Measles virus-infected cells, CPE protection, absorbance. protection (pct of control), % at 4 µM. 140,000 compounds, 1.5% hits; in the data active = protection mostly above about 24%, no sharp cut-off; inactive = mostly below about 26%
CYP2C9 inhib – inhibitors of human CYP2C9; CYP2C9 Supersomes, luciferin-H conversion, luminescence; inhibition, % at 5 µM; 96,000 compounds, 20% hits;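 active = blocking of liver enzyme CYP2C9 beyond about 50% at 5 µM, limit read from the data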
CYP2C19 act – increases human CYP2C19 enzyme activity | recombinant CYP2C19, luciferin-H EGE luminescence; stronger effect = higher value; 0 = fully inhibited enzyme, 1 = untreated enzyme | activation factor at 5 µM | P33261 | AID 1025 | 96,000 tested, under 10 active;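 active = activation factor of at least 2 at 5 µM in the primary screen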
CYP2C19 inhib – blocks human cytochrome P450 2C19. inhibition, % at 5 µM. 96,000 compounds, 21% hits. CYP2C19 Supersomes, luciferin-H EGE luminescence, 30 min;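 active = CYP2C19 inhibition above a set limit at 5 µM in the primary screen, cut at about 50% in these data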
CYP2C9 activ – CYP2C9 (human) activation; activation factor at 5 µM; P11712; recombinant CYP2C9, luciferin-H conversion, luminescence; stronger effect = higher value; factor 1 = untreated enzyme, 0 = blocked; AID 1024; 96,000 compounds, 1.4% hits;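 active = activation factor of 2 or more for CYP2C9 at a 5 µM dose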
Numbers stand for hits; n = inactive; x = no result shown. A selection follows.

SMILES	Measles CPE	CYP2C9 inhib	CYP2C19 act	CYP2C19 inhib	CYP2C9 activ
CN1C(=O)NC(=O)C2(Cc3ccccc3N3CCOCC32)C1=O (stereo not drawn)	x	n	n	n	n
COc1ccccc1N1CCN(Cc2ccccc2Cl)CC1	n	n	n	n	n
CN(C(=O)c1ccco1)C1(c2ccccc2Cl)CCCCC1=O (stereo not drawn)	n	n	n	n	n
O=C(Cc1ccc(Br)cc1)N1CCN(Cc2ccccc2)CC1	86	87	n	84	n
CC12CN3CCN(C1)CC(C)(C3)C2=NO	n	n	n	n	n
CC(C)OP(=O)(OC(C)C)C(O)c1cccnc1 (stereo not drawn)	n	x	x	x	x
Clc1ccc(N2CCN(Cc3ccccc3Cl)CC2)cc1	n	n	n	n	n
